Growth data for twelve compounds are collected here from PubChem BioAssay (NCI).

Each structure is given as a SMILES string. About 83,000 compounds went through this panel and 20% of them were active in at least one assay; those are over-represented in the sample as a whole.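 Cell lines were cultured in 96-well plates, exposed to a single compound concentration, and assessed for percent growth 48 hours later.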 Values without a mark were called inactive. Active and inactive are the calls of the source. Rule for the calls: active = growth percent below 10; inactive = the rest.

This assay relates to MDA-MB-468 breast. Put plainly: NCI-60 one-dose screen, 48 h (100 = growth as untreated, 0 = no growth, -100 = all killed). The settings on record: 10 µM unless noted.
For the compound `O=C1Nc2ccccc2/C1=N/c1nc(-c2ccc(Cl)cc2)cs1`, the growth is 59%.

Take `CC(=O)Oc1ccc(C2OC(c3ccc4ccccc4c3OC(C)=O)=NN2C(C)=O)c(OC(C)=O)c1` (configuration not stated): the growth was -14.4% (active).

For the compound `Nc1c(C(=O)Nc2ccncc2)sc2nc3c(cc12)C(O)CCC3` (configuration not stated), the growth was 88.5%.

In the case of `CS(=O)c1nccc(-c2c(-c3ccc(F)c(OCc4ccc(F)cc4)c3)nc3sccn23)n1` (configuration not stated), the growth was -69.4% (active).

Consider `Cc1ccc(-c2ccc(/C=C(\C#N)c3nc(-c4ccco4)cs3)o2)cc1`, for which the growth is -45.8% (active).

In the case of `Cc1nccc2c3ccc(OCc4cn(-c5ccccc5)nn4)cc3n(CCCc3ccccc3)c12`, the growth is 49%.

Consider `O=C(/C=C/c1ccc(Oc2ccc(Br)cc2)cc1)c1ccc(Br)cc1`, for which the growth was 98.3%.

As to `C=C1C(=O)O[C@H]2[C@H]1CC/C(COC(=O)/C=C\C(=O)NCc1ccc(Cn3c(=O)sn(CCCCl)c3=O)cc1)=C\CC[C@@]1(C)O[C@@H]21`, the growth was 40.3%.

For `O=c1c2cc(F)ccc2sc2c(Nc3cccnc3)nc3ccccc3c12`, the growth was 76.4%.

For the compound `CCCCN(CCCC)CCCN=c1nc2c(c(N)n1-c1ccccc1)c(=S)n(-c1ccccc1)c(=S)n2-c1ccccc1`, the growth was -89.9% (active).

Turning to `Cc1ccc(S(=O)(=O)NCCNc2nccc(-c3c(-c4cccc(N)c4)nc4sccn34)n2)cc1`, the growth is 63.2%.

Consider `Cc1ccc2c(n1)C(=O)C(Cl)=C(Nc1cccc(C(=O)OC(C)(C)C)c1)C2=O`, for which the growth is -57.7% (active).
